This is a sample that favours compounds with a hit; in the whole collection about 3.7% have one here.
BoNT F protease – inhibitors of Botulinum neurotoxin F light chain protease. Multiplex microsphere protease cleavage assay, flow cytometry. inhibition, % at 10 µM. actives 0.22% (n = 360,000). AID 588497; in the data active = inhibition above about 35%, passing the limit was not always enough; inconclusive = no clear call, values can overlap the other calls
MazEF act – increases E. coli MazEF RNase cleavage of RNA | FAM/BHQ RNA-DNA oligo cleavage fluorescence, 5 h | activation, % at 20 µM | actives 0.32% (n = 350,000); in the data active = activation above about 50%
Target sequence (P0AE70 whole entry, looked up): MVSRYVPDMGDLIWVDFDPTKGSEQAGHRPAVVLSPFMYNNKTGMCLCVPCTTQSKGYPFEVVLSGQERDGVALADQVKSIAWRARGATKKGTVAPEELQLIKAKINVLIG
BoNT-A LC inh2 – blocks Botulinum neurotoxin A light chain protease; multiplex microsphere protease substrate cleavage, flow cytometry; inhibition, % at 10 µM; actives 0.17% (n = 360,000)
Autofluor counter – compound fluorescence in toxin protease inhibitor counterscreen; actives 3.1% (n = 360,000); fluorescence intensity (concentration not given with the values); AID 624483; compound autofluorescence counterscreen, microsphere flow cytometry; active compounds read high; in the data active = fluorescence intensity above about 16000; inconclusive = no clear call, values can overlap the other calls
Anthrax LF prot – blocks Bacillus anthracis lethal factor protease; P15917; multiplex microsphere protease cleavage assay, LF; inhibition, % at 10 µM; actives 0.12% (n = 360,000); AID 588501
Each line names hits and unclear results; the compound was inactive in the other large screens. Cut-off read from the data, not from the text of the source, unless noted: active = inhibition above about 30%; inconclusive = no clear call, values can overlap the other calls; inactive = below that.

CC(C)NC(=O)C1(C)CCCN1C/C=C/c1ccccc1 (stereo unspecified)	none (no result: MazEF act)
Cc1ccc2nc(N3C(=O)C(O)=C(C(=O)c4ccco4)C3c3cccs3)sc2c1 (stereo unspecified)	MazEF act 110
COc1ccc(CCn2c(O)c(C=NCCN3CCCCC3)c(=O)[nH]c2=O)cc1OC	Autofluor counter 20570
O=C1c2cccc3c([N+](=O)[O-])ccc(c23)C(=O)N1c1ccc(Cl)cn1	Autofluor counter 20167
O=C(O)CC(NC(=O)c1ccncc1)c1ccccc1 (stereo unspecified)	none
CCc1cc2c(=O)c(-c3nc4ccccc4n3C)c(COCC(=O)O)oc2cc1OC(=O)C(C)(C)C	Autofluor counter 17668
CCCC1CCC(c2nc(-c3cccnc3)no2)CC1 (stereo unspecified)	BoNT-A LC inh2 inconclusive, Autofluor counter 19821
Cc1csc(NC(=O)C2CCN(C(=O)CSc3nnc(C)n3Cc3ccccc3)CC2)n1	BoNT-A LC inh2 inconclusive, Autofluor counter 20510
S=c1[nH]nc(Cc2ccccc2)n1-c1ccc(Cl)cc1	none
CCn1c(CCNC(=O)c2cccs2)nnc1SCC(=O)Nc1ccc(Cl)cc1	BoNT-A LC inh2 inconclusive, Autofluor counter 22204
Cc1ccccc1NC(=O)NC1(C(=O)NCC2CCCO2)CCCCC1 (stereo unspecified)	none
Cc1noc(C)c1COc1ccc(C(=O)Nc2nnc(CC(C)C)s2)cc1	none
CC1(C)C(=O)Nc2ccccc2N1C(=O)COC(=O)C1CCCCC1	none
CC(C)C(=O)Nc1ccc(C(=O)NNC(=O)CCCOc2ccc(Cl)cc2Cl)cc1	BoNT-A LC inh2 inconclusive, Autofluor counter 24267
CCCCCCNC(=O)C(C#N)c1nc2ccccc2nc1N1CCOCC1 (stereo unspecified)	MazEF act 577.4
Cc1c(NC(=O)CSc2nncc3ccccc23)c(=O)n(-c2ccccc2)n1C	BoNT-A LC inh2 inconclusive, Autofluor counter 20089
COC(=O)c1cn[nH]c1NC(=S)Nc1ccc(Cl)c(Cl)c1	none
CCC(CC)C(=O)N1CC(=O)Nc2ccc(F)cc2C1c1ccccc1 (stereo unspecified)	none
N#Cc1c(NC(=O)CSc2nc3c(c(C(F)(F)F)n2)CCc2ccccc2-3)sc2c1CCCC2	Autofluor counter 22691
CC(=O)N1c2ccccc2Oc2cc3ccccc3cc21	none
COc1cc(N2CCCC2)c(OC)cc1/C=C(/C#N)c1ccc(F)cc1	BoNT F protease 35
COc1nc(-c2ccccc2)ccc1-c1noc(-c2cccnc2)n1	Autofluor counter 23960
Cc1nn(Cc2ccc(Cl)cc2Cl)c(C)c1NC(=O)CCl	BoNT-A LC inh2 inconclusive, Autofluor counter 19112
O=C(CSc1nc2c(oc3ccccc32)c(=O)n1CC1CCCO1)NCc1ccccc1 (stereo unspecified)	none
CCOc1cc(N2CCOCC2)c(OCC)cc1NC(=O)CN1CCSC1=O	none (no result: BoNT F protease, BoNT-A LC inh2, Autofluor counter, Anthrax LF prot)
O=C(CSc1nnc2ncccn12)N1CCCCCC1	Autofluor counter 23133
COc1cc(C(=O)NC2CCN(Cc3nnnn3Cc3cccs3)CC2)cc(OC)c1OC	Autofluor counter 22671
COC(=O)c1ccc(COn2nnc3ccccc32)cc1	none
CC(C)Cn1c(CN2CCN(C(=O)c3ccco3)CC2)nc2c1c(=O)n(C)c(=O)n2C	none
N#Cc1ccc(NC(=O)Cn2cnc(S(=O)(=O)N3CCc4ccccc43)c2)cc1	none
O=C(NCCc1ccccc1)c1cc(S(=O)(=O)N2CCOCC2)ccc1F	none
CCN(c1ccc(OCC(=O)OCC(=O)Nc2ccc(F)c(F)c2F)cc1)S(=O)(=O)c1ccccc1	none
Cc1cc(C=C2C(=O)N(C)C(=S)N(C)C2=O)c(C)n1C1CCCC1	BoNT-A LC inh2 54, Anthrax LF prot 38
CCCOc1ccc(C(=O)N/N=C/c2ccc(-c3ccc(S(=O)(=O)Nc4ncccn4)cc3)o2)cc1	BoNT-A LC inh2 inconclusive, Autofluor counter 22659
COc1cccc(OCCCN2CCN(S(=O)(=O)c3ccc(NC(C)=O)cc3)CC2)c1	BoNT-A LC inh2 inconclusive, Autofluor counter 20823
CC1=NNC(=O)C1CCC(=O)N/N=C\c1ccccc1[N+](=O)[O-] (stereo unspecified)	BoNT-A LC inh2 inconclusive, Autofluor counter 22394
O=C(N/N=C/c1ccc(N2CCOCC2)cc1)C1CC1	none
COc1ccc(S(=O)(=O)N2CCC(C(=O)NCc3cccc(OC)c3)CC2)cc1	none
CN(C)CCNC(=S)NC1CCCCC1	none
COC(=O)C1=C(C)C(c2cccs2)NC(=O)N1C (stereo unspecified)	BoNT-A LC inh2 inconclusive, Autofluor counter 16502
Cc1ccc2c3c(c(SCC(=O)Nc4nonc4C)nc2c1)CCCC3	BoNT-A LC inh2 inconclusive, Autofluor counter 23233
CCNC(=O)O/N=C1\CCCCC1c1ccc([N+](=O)[O-])cc1[N+](=O)[O-] (stereo unspecified)	none
O=c1c2cc(F)ccc2sn1-c1ccccc1	BoNT-A LC inh2 34.9
Cc1nc2c(=O)[nH]c(=S)[nH]c2[nH]c1=O	none
O=c1c2ccccc2sn1-c1ccc(S(=O)(=O)N2CCCCC2)cc1	none
CN=C1S/C(=C\c2cc(C)n(-c3ccccc3F)c2C)C(=O)N1C	Autofluor counter 20537
CC(=O)NCCc1nc2cc(NS(=O)(=O)c3ccc(Cl)cc3)ccc2n1C	none
COc1ccccc1NC(=O)CON=C(N)CC(=O)NC1CCCCC1	none
Cc1ccc(Cc2c(-c3cccc(Br)c3)nc3ccc(Br)cn23)cc1	none (no result: MazEF act)
O=C(CSc1nnnn1-c1cccc2ccccc12)Nc1ccc(N2CCOCC2)c(Cl)c1	Autofluor counter 16201
COc1ccc(/C=C/C(=O)N2CCN(C)CC2)cc1OC	BoNT F protease inconclusive
Cn1c(CS/C(N)=N/N=C/c2ccccc2)c(Br)c(=O)n1-c1ccccc1	none
CCCCCN(C(=O)CCC(=O)OCC(=O)N(CC)C1CCCCC1)c1c(N)n(CCCC)c(=O)[nH]c1=O	none
Cc1nn2c(c1-c1ccc(Cl)cc1)N=C(c1ccco1)CC2c1ccccc1 (stereo unspecified)	Autofluor counter 22364
O=C(O)c1cc(S(=O)(=O)N2CCCCC2)ccc1F	Autofluor counter 21594
O=C(Nc1nc(COc2ccccc2)cs1)C12CC3CC(CC(C3)C1)C2	Autofluor counter 24492
COc1ccc(N(C(=O)C(C)C)S(=O)(=O)c2ccc3c(c2)n(C)c(=O)n3C)cc1	none
CCOc1cccc(NC(=O)C(Cc2cccs2)c2nn[nH]n2)c1 (stereo unspecified)	Autofluor counter 20016
Cc1noc(C)c1C(=O)OCC(=O)Nc1ccc(S(N)(=O)=O)cc1	none
COc1ccc(NC(=O)CN(C)S(=O)(=O)c2ccc3c(c2)CCC(=O)N3)c(OC)c1	none
O=C(NCc1cc(Cl)cc(Cl)c1)c1ccc2nc(COCCO)[nH]c2c1	none (no result: MazEF act)
O=C(NCCCO)C(=O)NCCc1ccc(Cl)cc1	none
O=c1c2cccnc2nc2n1CCCCC2	none
COCCCn1c(SCc2nnc(-c3ccc(OC)c(OC)c3)o2)nnc1-c1ccncc1	none
CC1(C)c2ccccc2N2CCC(=O)NC21/C=C/c1ccco1 (stereo unspecified)	MazEF act 106 (no result: BoNT F protease, BoNT-A LC inh2, Autofluor counter, Anthrax LF prot)
COc1ccc(NC(=O)CN(C)C(=O)c2ccc(NS(=O)(=O)c3ccc(F)cc3)cc2)cc1	Autofluor counter inconclusive
Cc1ccc(-n2c(COc3c(C)cccc3C)nnc2SCC(=O)Nc2nccs2)cc1	none
O=C(CNC(=O)c1ccc2ccccc2c1)NC1CCCCC1	BoNT F protease inconclusive
O=C(c1ccncc1)N(Cc1ccco1)Cc1cc2ccccc2[nH]c1=O	Autofluor counter 22113

Screening data from PubChem.
